# Measurements as given in PubChem BioAssay (NCI).
# This is part of a sample that, as a whole, favours compounds with a hit. Of some 83,000 tested, about 20% had one in any assay.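 Activity criterion: percent growth below 10, measured after cells in 96-well plates were exposed to a single compound concentration for 48 hours.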 Calls of active or inactive are those of the source.
# Tested on: MDA-MB-231 breast
# Experiment: NCI-60 one-dose screen, 48 h (100 = growth as untreated, 0 = no growth, -100 = all killed)
# Settings: 10 µM unless noted
row,SMILES,growth
1,COc1cc(/C=C/C(=O)c2ccc(NC(=O)CSc3nnc(-c4ccc5nc(-c6ccccc6)[nH]c5c4)o3)cc2)cc(OC)c1OC,93.6% (inactive)
2,O=c1oc2ccc(-c3ccc(F)cc3F)cc2c(=O)n1-c1cccc(C(F)(F)F)c1,-4.78% (active)
3,C#CCOc1ccccc1C(Nc1ccccc1)c1nnnn1C1CCCCC1 (stereo not given),96.1% (inactive)
4,NCCN1CCN(c2nc(-c3ccccc3)nc3nc(-c4ccccc4)oc23)CC1,-74.5% (active)
5,CN1C(=O)N(C)C2Nn3c(s/c(=C\c4ccccn4)c3=O)=NC21 (stereo not given),99.5% (inactive)
6,CNC(=O)c1cc(N2CCc3cc(NC(=O)Nc4ccc(Cl)c(Cl)c4)ccc32)ccn1,90.9% (inactive)
7,NS(=O)(=O)c1ccc(-n2cc(CC=O)nn2)cc1,103% (inactive)
8,COc1ccc(N)cc1C(=O)Nc1cccc(-c2cc(=O)c3c(OC)c(OC)c(OC)cc3o2)c1,60.2% (inactive)
9,O=C(CSc1nnc(-c2ccc(Cl)cc2)n1-c1ccccc1)Nc1ccc(F)cc1,49.4% (inactive)
10,O=C(c1cccc(F)c1)n1ccc2cc(NC(=S)Nc3cccnc3)ccc21,106% (inactive)
11,O=C(O)c1ccc(-n2cc(CNc3ccc(Cl)cc3)c(-c3ccc(F)cc3)n2)cc1,94.2% (inactive)
12,CCC(CC)N1C(=O)/C(=c2\sc3n(c2=O)C2C(NN=3)N(CC)C(=O)N2CC)c2ccccc21 (stereo not given),32.8% (inactive)

# Tested on: RXF 393 renal
# Experiment: as above
# Settings: 10 µM unless noted
row,SMILES,growth
1,COc1ccc(-c2nn(-c3ccccc3)cc2/C=C/C(=O)c2ccc(NC(=O)CCCCCCC(=O)NO)cc2)cc1,63.8% (inactive)
2,O=C(NCCCNc1cc(-c2cn(-c3ccccc3)nc2-c2cccc(O)c2)ccn1)Nc1cccc(C(F)(F)F)c1,-14% (active)
3,Cc1[nH]nc2ccc(-c3nc4cnc(N5CCN(C)CC5)cn4c3Nc3ccc(F)cc3Br)cc12,63.3% (inactive)
4,O=C(/C=C/c1cccc(O)c1)c1ccc(O)cc1,94.8% (inactive)
5,C#Cc1ccc(NC(=O)c2ccc(/C=C/C(=O)c3nccn3C)cc2)c(F)c1,10.5% (inactive)
6,O=C(Nc1ccc(F)cc1)c1cc(-c2ccc(F)cc2F)ccc1O,-21.1% (active)
7,Oc1ccc(CSc2nnc(-c3ccc(Oc4ccccc4)cc3)o2)c2cccnc12,60.6% (inactive)
8,Cc1ccc(NC(=O)c2ccc(CN3CCN(C)CC3)c(C(F)(F)F)c2)cc1Oc1ccc(-c2[nH]nc3ncnc(N)c23)cc1,42.3% (inactive)
9,N#Cc1c(NC(=O)c2ccccc2C(F)(F)F)sc2c1CCC(=O)C2,-23.8% (active)
10,CCN(CC)c1ccc2cc(C(=O)NCCOCCOCCOCCn3cc(CCC(=O)Nc4ccc(C(=O)c5ccc(NC(=O)OC(C)(C)C)cc5)cc4)nn3)c(=O)oc2c1,69.8% (inactive)
11,CS(=O)(=O)c1ccc(-c2nn(-c3ccccc3)cc2/C=N/NC(=O)c2ccncc2)cc1,78.2% (inactive)
12,Cc1ccc(S(=O)(=O)N/N=C/c2cn(-c3ccc(F)cc3)nc2-c2ccc(S(C)(=O)=O)cc2)cc1,117% (inactive)
13,CS(=O)(=O)c1ccc(-c2nn(-c3ccccc3)cc2/C=C/C(=O)c2ccc(Br)cc2)cc1,93.7% (inactive)
14,O=C(NCCCNc1cc(-c2cn(-c3ccccc3)nc2-c2cccc(O)c2)ccn1)Nc1ccc(F)cc1,-34.9% (active)
15,CN1C(=O)N(C)C2C1NN=c1s/c(=C\c3ccccn3)c(=O)n12 (stereo not given),102% (inactive)
16,Fc1ccc(-c2cc3nc(C(Cl)Cl)nc(-c4cccs4)n3n2)cc1,-44.1% (active)
17,COc1ccc([C@H]2c3[nH]c4ccccc4c3C[C@@H]3C(=O)N(C4CCN(Cc5ccccc5)CC4)CC(=O)N23)c(OC)c1,41.9% (inactive)
18,Cn1ccnc1C(=O)/C=C/c1ccc(C(=O)Nc2ccc(NC(=O)CCNC(=O)c3csc(Br)n3)cc2)cc1,68.2% (inactive)
19,Cc1nn(-c2ccccc2)cc1/C=N/Nc1nc(Nc2ccccc2)nc(Nc2ccc(S(N)(=O)=O)cc2)n1,-20.4% (active)

row,SMILES,growth
1,COCCC[C@H]1O[C@@](O)([C@H](C)[C@@H]2CC(OC)C(O)/C=C(C)/C=C(C)/C=C(\C)C(OC3O[C@@H](C)[C@H](O)C(O)[C@@H]3O)C(C)/C=C(C)/C=C(OC)/C=C(\C)C(=O)O2)C(OC)C(O)[C@]1(C)O[C@H]1C[C@@H](O)[C@H](O[C@H]2C[C@](C)(O)[C@H](O)C(C)O2)C(C)O1 (stereo not given in full),47.6% (inactive)
2,COc1ccc(N2C(=O)c3cc(OC)c(OC)cc3NC2SCc2ccccc2)cc1 (stereo not given),144% (inactive)
3,Cc1cc2nc(C(Cl)Cl)nc(-c3ccco3)n2n1,12.5% (inactive)
4,COc1ccc(S(=O)(=O)NCCCNc2nccc(-n3cnc4ccccc43)n2)cc1,80.6% (inactive)
5,O=C(NCCCNc1cc(-c2cn(-c3ccccc3)nc2-c2cccc(O)c2)ccn1)Nc1cc(C(F)(F)F)cc(C(F)(F)F)c1,8.69% (active)
6,Cc1ccc(NC(=O)c2ccc(CN3CCN(C)CC3)c(I)c2)cc1Oc1ccc(-c2[nH]nc3ncnc(N)c23)cc1,44.9% (inactive)
7,Cc1ccc(-n2cc(/C=C/C(=O)c3ccc(S(C)(=O)=O)cc3)c(-c3ccc(S(C)(=O)=O)cc3)n2)cc1,97.9% (inactive)
8,COc1cc(/C=C/C(=O)c2ccc(NC(=O)CSc3nnc(-c4ccc5nc(-c6ccccc6)[nH]c5c4)o3)cc2)cc(OC)c1OC,-6.89% (active)
9,O=c1oc2ccc(-c3ccc(F)cc3F)cc2c(=O)n1-c1cccc(C(F)(F)F)c1,-24.7% (active)
10,C#CCOc1ccccc1C(Nc1ccccc1)c1nnnn1C1CCCCC1 (stereo not given),113% (inactive)
11,NCCN1CCN(c2nc(-c3ccccc3)nc3nc(-c4ccccc4)oc23)CC1,49.6% (inactive)
12,CN1C(=O)N(C)C2Nn3c(s/c(=C\c4ccccn4)c3=O)=NC21 (stereo not given),110% (inactive)
13,CNC(=O)c1cc(N2CCc3cc(NC(=O)Nc4ccc(Cl)c(Cl)c4)ccc32)ccn1,-2.71% (active)
14,NS(=O)(=O)c1ccc(-n2cc(CC=O)nn2)cc1,99.5% (inactive)
15,COc1ccc(N)cc1C(=O)Nc1cccc(-c2cc(=O)c3c(OC)c(OC)c(OC)cc3o2)c1,50.4% (inactive)
16,O=C(CSc1nnc(-c2ccc(Cl)cc2)n1-c1ccccc1)Nc1ccc(F)cc1,82.9% (inactive)
17,O=C(c1cccc(F)c1)n1ccc2cc(NC(=S)Nc3cccnc3)ccc21,108% (inactive)
18,O=C(O)c1ccc(-n2cc(CNc3ccc(Cl)cc3)c(-c3ccc(F)cc3)n2)cc1,94.9% (inactive)
19,CCC(CC)N1C(=O)/C(=c2\sc3n(c2=O)C2C(NN=3)N(CC)C(=O)N2CC)c2ccccc21 (stereo not given),9.61% (active)
